The source of these data is PubChem BioAssay (NCI).

The panel holds about 83,000 compounds, 20% with a hit somewhere; the sample as a whole holds those more often.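 96-well plates, one dose, 48 hours. Percent growth reported; active if below 10.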 A number with no mark means an inactive call. The source made the active and inactive calls.

Some test systems named below: NCI-H23 lung; NCI-H226 lung; NCI-H322M lung; HOP-62 NSCLC; NCI-H460 lung; HOP-92 NSCLC; NCI-H522 lung; A549/ATCC NSCLC; 786-0 renal; COLO 205 colon.
Assay in all cases: NCI-60 one-dose screen, 48 h (100 = growth as untreated, 0 = no growth, -100 = all killed)
What all share (conditions): 10 µM unless noted

As for `CN1CCN(c2ccc(Nc3c4ccccc4nc4ccccc34)cc2)CC1`, the growth was 105% in the experiment on NCI-H23 lung; 107% in the experiment with NCI-H226 lung; 120% in the experiment on NCI-H322M lung; 110% with HOP-62 NSCLC; 104% with NCI-H460 lung; 178% in the experiment with HOP-92 NSCLC. For the same molecule, the growth in the experiment with NCI-H522 lung was 99.7%; in the experiment with A549/ATCC NSCLC, 98.2%; in the experiment on 786-0 renal, 102%; in the experiment on COLO 205 colon, 114%.

Turning to `Cn1c(NCCc2ccc(O)c(O)c2)nc2c1c(=O)n(Cc1ccc(Br)cc1)c(=O)n2C`, the growth in the experiment with NCI-H23 lung was 86.4%; with NCI-H226 lung, 84.1%; in the experiment on NCI-H322M lung, 87.8%; in the experiment on HOP-62 NSCLC, 108%; with NCI-H460 lung, 94.3%; in the experiment on HOP-92 NSCLC, 61.1%. In addition, the growth in the experiment with NCI-H522 lung was -26.6% (active); in the experiment on A549/ATCC NSCLC, 83.9%; in the experiment on 786-0 renal, 82%; in the experiment with COLO 205 colon, 50.5%.

With `COc1ccc(C(=O)/C=C/c2cccnc2Nc2cc(OC)c(OC)c(OC)c2)cc1`, the growth in the experiment with NCI-H23 lung was 59.2%; with NCI-H226 lung, 41%; in the experiment with NCI-H322M lung, 80.5%; with HOP-62 NSCLC, 48%; in the experiment on NCI-H460 lung, 5.28% (active); in the experiment with HOP-92 NSCLC, 49.3%. In addition, the growth is 14.8% in the experiment with NCI-H522 lung, 23.6% in the experiment on A549/ATCC NSCLC, 39.2% in the experiment with 786-0 renal and 38.6% in the experiment with COLO 205 colon.

`N#CCCN=Nc1c(O)[nH]c2ccc([N+](=O)[O-])cc12`: the growth in the experiment with NCI-H23 lung is 94.9%; in the experiment on NCI-H226 lung, 96%; with NCI-H322M lung, 98%; in the experiment with HOP-62 NSCLC it was 99.4%; in the experiment on NCI-H460 lung, 102%; in the experiment with HOP-92 NSCLC, 102%. Also, the growth is 78.8% in the experiment on NCI-H522 lung, 114% in the experiment with A549/ATCC NSCLC, 104% in the experiment on 786-0 renal and 109% in the experiment on COLO 205 colon.

With `O=C1OC(c2ccccc2)C(O)=C1c1ccccc1` (stereo not given), the growth in the experiment with NCI-H23 lung was 115%; in the experiment on NCI-H226 lung it was 100%; in the experiment with NCI-H322M lung, 130%; with HOP-62 NSCLC it was 122%; in the experiment on NCI-H460 lung, 113%; in the experiment on HOP-92 NSCLC, 96.4%. Besides, the growth was 110% in the experiment with NCI-H522 lung, 86.6% with A549/ATCC NSCLC, 116% in the experiment on 786-0 renal and 120% with COLO 205 colon.

Regarding `N#Cc1c(-c2ccc(Cl)cc2)nc(N=Nc2c(O)[nH]c3ccc(Cl)cc23)nc1N1CCOCC1`, the growth is 84.8% with NCI-H23 lung; 85.6% with NCI-H226 lung; 96.5% with NCI-H322M lung; 96.3% with HOP-62 NSCLC; 98.4% in the experiment with NCI-H460 lung; 89.5% in the experiment on HOP-92 NSCLC. Further, the growth in the experiment on NCI-H522 lung is 93.6%; in the experiment on A549/ATCC NSCLC it was 102%; in the experiment with 786-0 renal, 103%; in the experiment with COLO 205 colon, 105%.

On to `Cn1c(NCCc2ccc(O)c(O)c2)nc2c1c(=O)n(Cc1ccc(Cl)c(Cl)c1)c(=O)n2C`, for which the growth with NCI-H23 lung is 91.5%; in the experiment on NCI-H226 lung, 73.7%; with NCI-H322M lung, 82.1%; with HOP-62 NSCLC, 104%; in the experiment with NCI-H460 lung, 88.2%; in the experiment on HOP-92 NSCLC, 45.3%. The growth was -28.7% (active) in the experiment with NCI-H522 lung, 80.3% with A549/ATCC NSCLC, 83% with 786-0 renal and 57.4% in the experiment on COLO 205 colon.

`CC1=NN(c2nc(-c3ccc(Cl)cc3)c(C#N)c(N3CCOCC3)n2)C(=O)C1`: the growth with NCI-H23 lung is 80.7%; in the experiment on NCI-H226 lung it was 89.8%; in the experiment on NCI-H322M lung, 101%; in the experiment with HOP-62 NSCLC it was 87%; in the experiment on NCI-H460 lung, 99.1%; with HOP-92 NSCLC it was 6.28% (active). In addition, the growth in the experiment with NCI-H522 lung was 78.9%; in the experiment on A549/ATCC NSCLC, 101%; with 786-0 renal it was 49.1%; with COLO 205 colon it was 104%.

For `COc1cccc(-c2nc3sccn3c2-c2ccnc(NCCCNS(=O)(=O)c3cccc(F)c3)c2)c1`, the growth is 21.3% with NCI-H23 lung; 19.1% with NCI-H226 lung; 72% with NCI-H322M lung; 33.4% in the experiment with HOP-62 NSCLC; 44.9% in the experiment on NCI-H460 lung; 49.5% with HOP-92 NSCLC. Further, the growth was 18.1% in the experiment on NCI-H522 lung, 18.1% with A549/ATCC NSCLC, 52.6% in the experiment with 786-0 renal and 19% in the experiment on COLO 205 colon.

Regarding `COc1cc(-c2nc3ccccc3[nH]2)ccc1OCc1nnc(-c2ccc(CC(C)C)cc2)o1`, the growth in the experiment with NCI-H23 lung is 91.1%; in the experiment with NCI-H226 lung it was 87.7%; with NCI-H322M lung, 93.8%; with HOP-62 NSCLC, 93.4%; with NCI-H460 lung it was 98.8%; in the experiment on HOP-92 NSCLC it was 79.7%. Also, the growth with NCI-H522 lung was 93.5%; in the experiment on A549/ATCC NSCLC, 84.2%; with 786-0 renal, 93.7%; with COLO 205 colon, 101%.

Consider `Cn1cccc1-c1nc2c3c(ccc2[nH]1)C(=O)c1ccccc1C3=O`, for which the growth was 85.3% in the experiment with NCI-H23 lung; 86.2% in the experiment on NCI-H226 lung; 81.8% in the experiment on NCI-H322M lung; 102% with HOP-62 NSCLC; 87.2% with NCI-H460 lung; 89% with HOP-92 NSCLC. Besides, the growth is 73.6% in the experiment on NCI-H522 lung, 87.9% with A549/ATCC NSCLC, 103% with 786-0 renal and 120% with COLO 205 colon.

Regarding `COc1cc2c(cc1-c1c(C)noc1C)ncc1nc(-c3ccccn3)n([C@H](C)COC(F)F)c12`, the growth in the experiment on NCI-H23 lung is 61.1%; in the experiment with NCI-H226 lung it was 57.8%; in the experiment on NCI-H322M lung it was 51.4%; in the experiment on HOP-62 NSCLC, 40.9%; with NCI-H460 lung, 57.7%; in the experiment on HOP-92 NSCLC it was 26.7%. The growth was 29.3% in the experiment with NCI-H522 lung, 39% in the experiment on A549/ATCC NSCLC, 50.4% in the experiment with 786-0 renal and 29.8% with COLO 205 colon.

For the molecule `COc1ccc(CN2c3ccccc3Oc3ccccc32)cc1O`, the growth in the experiment on NCI-H23 lung was 33.8%; with NCI-H226 lung, 93.9%; in the experiment on NCI-H322M lung, 56.3%; in the experiment on HOP-62 NSCLC it was 42.1%; in the experiment with NCI-H460 lung, 13.3%; with HOP-92 NSCLC it was 32.8%. Also, the growth was -33.2% (active) in the experiment with NCI-H522 lung, 37.6% in the experiment with A549/ATCC NSCLC, 43.2% in the experiment on 786-0 renal and 91.3% with COLO 205 colon.
